In ChEMBL document CHEMBL4513216, “Probing the Open Global Health Chemical Diversity Library for Multistage-Active Starting Points for Next-Generation Antimalarials” (ACS Infect Dis, 2020):
Screen size: about 65,000 compounds; about 2,100 (3.2%) showed an effect of 50% or more. The median lay at about -52%. The list comes from a sample in which strong results are over-represented; it also holds similar structures and randomly drawn compounds.

The compounds below were run on Plasmodium falciparum (assay: Screen against P. falciparum Asexual Blood Stage (ABS), at 5uM). Conditions: tested at 5 uM.
Format: functional, Dd2
`O=C(NCC1CC1)[C@@H]1C[C@@H]2OCCN[C@@H]2C1` was tested, and the INHIBITION was -55.3%.
In the case of `CCNC(=O)CN1CCSC2(CCCCC2)C1`, the INHIBITION was -49.4%.
Compound `NC(=O)CN1CCCN(C(=O)Cc2ccc(Br)cc2)CC1` has an INHIBITION of -114%.
For `CCN(CC)CCN1CCO[C@H]2[C@@H](OCc3ccncc3)CC[C@@H]21`, the INHIBITION was -18.1%.
Compound `COc1cccc(C2SCC(=O)Nc3ccsc32)c1OC` (stereo not given) has an INHIBITION of -4.19%.
`O=C(Nc1ccc(Cl)cn1)C1CCCN(CCc2ccncc2)C1` (stereo not given) was tested, and the INHIBITION was 71.9%.
For `CCC(CN1CCN(C)CC1)NC(=O)C1(c2cccc(F)c2)CC1` (stereo not given), the INHIBITION was 77.1%.
`CCCN(C(=O)c1cccnc1)c1nc2c(s1)CCc1c-2cnn1C` showed an INHIBITION of 82.4%.
`OCCN1CC2(CCN(c3ccccc3)C2)C1` was tested, and the INHIBITION was 62.8%.
`Cc1noc(C)c1CC(=O)N1CCN(Cc2cscn2)CC1` was tested, and the INHIBITION was -151%.
Compound `Cc1cc(CN2C[C@@H]3COC[C@]3(CNC(=O)N3CCCC3)C2)no1` has an INHIBITION of -22.5%.
Compound `O=C(Nc1ccccc1)C1=NOC2(CCCNC2)C1` (stereo not given) has an INHIBITION of -22.7%.
With `CCOc1ccc(Br)cc1C1CCCN1` (stereo not given) the INHIBITION was 72.9%.
`CN1CCC(C2CCN(Cc3cccc(-n4cccn4)c3)CC2)C1` (stereo not given) showed an INHIBITION of 85.7%.
`Cc1ccc(CC(=O)N2CCN(C3CCOC3=O)CC2)cc1` (stereo not given) was tested, and the INHIBITION was -27.2%.
`c1ccc(COC[C@@]23CCC[C@@H]2CN(Cc2ccccn2)C3)nc1` was tested, and the INHIBITION was -56.9%.
Work on `O=C1CN(C(=O)c2ccc(F)cc2)CC(O)CN1Cc1cccs1` (stereo not given) yielded an INHIBITION of 88.8%.
With `NCC1(c2cccc(C(F)(F)F)c2)CC1` the INHIBITION was -97.7%.
Work on `CCCn1cc(C(=O)NCCS(N)(=O)=O)c2ccccc21` yielded an INHIBITION of -25.6%.
Compound `Clc1ccc(C2(CNC3=NCCN3)CC2)cc1` has an INHIBITION of 83.2%.
Work on `O=C1CSC(c2ccsc2)c2c(n(C3CCCC3)[nH]c2=O)N1` (stereo not given) yielded an INHIBITION of -94.4%.
In the case of `Cc1nnc(NC(=O)CN2CCCC(c3ccn[nH]3)C2)s1` (stereo not given), the INHIBITION was 85.8%.
`CC(=O)NC(C)C(=O)NCc1ccc(N2CCNC(=O)C2)cc1` (stereo not given) showed an INHIBITION of -4.19%.
`O=C(NCCc1ccncc1)[C@H]1CC[C@@H]2[C@@H](CCN2CC2CC2)O1` was tested, and the INHIBITION was -3.59%.
`N[C@H]1CN(CCOc2ccc(F)cc2)C[C@@H]1C1CC1` was tested, and the INHIBITION was 76.5%.
`Cc1cccc(CN2CC[C@@H]3[C@@H]2CCN3C(=O)c2cnoc2C)n1` was tested, and the INHIBITION was -26.9%.
`Cc1ncc2c(c1CNC(=O)C1(C)CCCO1)CCNC2` (stereo not given) showed an INHIBITION of -148%.
For `CCS(=O)(=O)N[C@@H]1CN(Cc2cc(C)on2)C[C@@H]2CCCO[C@@H]21`, the INHIBITION was -96%.
Compound `NCC1Cc2cc(-c3nccc(N4CCC(O)CC4)n3)cc(Cl)c2O1` (stereo not given) has an INHIBITION of 80.6%.
`CC(Cc1cccc(Cl)c1)NC(=O)NCc1ncnn1C` (stereo not given) showed an INHIBITION of -104%.
`c1ccc(N2CCC3(COCCN(Cc4cccs4)C3)C2)nc1` (stereo not given) showed an INHIBITION of 37.5%.
In the case of `CC(C)CC(=O)N1CCC2(CC1)OCCO2`, the INHIBITION was -80.4%.
In the case of `CC(C)[C@@H]1CN(C(=O)C2(c3ccccc3)CCN(C)CC2)C[C@H]1C(=O)O`, the INHIBITION was -65.7%.
For `Cc1nc(NCC2CC2)nc2c1COCC21CCNC1` (stereo not given), the INHIBITION was -88.5%.
With `Cn1cnc(S(=O)(=O)N2CC3(CCN(Cc4ccncc4)C3)C2)c1` the INHIBITION was -29.2%.
`COCCN1CCCC12CCN(c1ncccn1)CC2` gave an INHIBITION of -0.324%.
Compound `Cc1nnc([C@H]2C[C@@H]3CCN(Cc4cc(C)on4)C[C@H]3O2)[nH]1` has an INHIBITION of -33.8%.
In the case of `CC(C)N1CCCC(Cc2nccnc2Cl)CC1` (stereo not given), the INHIBITION was -7.14%.
With `CCC(O)CN1CCN(C(=O)Cc2ccc(C)nc2)CC1` (stereo not given) the INHIBITION was 36.3%.
`COc1ccc(CNC(C)Cn2cccn2)cc1F` (stereo not given) gave an INHIBITION of -60.6%.
In the case of `CC(Cc1c(F)cccc1F)NC(=O)CSCC(N)=O` (stereo not given), the INHIBITION was -46.4%.
`CC(C)Oc1ncnc2c1CCN(Cc1ccc(F)cc1)CC2` showed an INHIBITION of 70.8%.
For `Cc1noc(C)c1CN1CCO[C@H]2CN(C3CCOCC3)C[C@H]21`, the INHIBITION was 3.95%.
`Cc1cccc2c1ccn2CC(=O)NC[C@@H]1CCCN2CCCC[C@H]12` showed an INHIBITION of 70.9%.
`CNC(=O)c1cn(C(C)(C)C)c2ncccc12` was tested, and the INHIBITION was -148%.
With `Cc1ccsc1CNCC1CCCN1c1cccnn1` (stereo not given) the INHIBITION was 78.8%.
In the case of `O=C(CC(F)(F)F)N1C[C@H]2CCN[C@H]2C1`, the INHIBITION was -86.8%.
`CC(C)c1nc(CC(=O)N2CCN(C)CC2c2ccccc2)cs1` (stereo not given) showed an INHIBITION of -16.5%.
Compound `Cn1cc(CN2C[C@@H]3[C@@H](C2)OCC(=O)N3Cc2ccncc2)cn1` has an INHIBITION of -72.9%.
With `O=C(CCc1ccccc1)N1C[C@H]2CCN[C@H]2C1` the INHIBITION was -6.16%.
